Bioassay records deposited in PubChem by National Center for Advancing Translational Sciences (NCATS).
AID923: qHTS Assay for Allosteric/Competitive Inhibitors of Caspase-1: Spectroscopic Profiling in AFC Spectral Region; actives 1.1% (n = 75,000); Potency, µM (titrated, usually from 57.5 µM), for inactives: at the highest dose fluorescence increase, usual class: activators; compound fluorescence, AFC spectral region (405/520 nm); also: potency is read from the fitted curve at half-maximal effect; 0% is about no effect
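Compound autofluorescence profiled at 405 nm ex/520 nm em during kinetic caspase 1 run (50 nM enzyme, 5 uM Ac-WEHD-AFC, HEPES pH 7.5, 10 mM DTT). Titration up to 57 uM; baseline from regression intercept, normalized to AFC standard curve.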
4MU fluor: 4-MU region autofluorescence | compound autofluorescence, 340/450 nm, 4-MU equivalents; active compounds read high | actives 11% (n = 59,000) | AID 589 | max dye-equivalent concentration, M; in the data active = max dye-equivalent concentration above about 10 nM; inconclusive = mostly about 1.1 nM to 9.6 nM
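Compounds in 100 mM Tris, pH 8.0, sat 15 min at room temperature before fluorescence was read at 340 nm excitation/450 nm emission; a per-plate six-point 4-MU standard curve converted signals to dye-equivalent concentration at each compound concentration.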
HSD17B inh: HSD17B dehydrogenase inhibition. actives 7.6% (n = 75,000). recombinant HSD17B10, NADH fluorescence kinetic. Potency, µM (titrated, usually from 57.1 µM), inactives show at the top dose activity change, negative = inhibition, usual class: inhibitors;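 also: the protocol describes HADH2 (HSD17B10) and not the HSD17B4 of the title; potency is read from the fitted curve at half-maximal effect; % is scaled to controls: 0 for no effect and ±100 for the full control effect; nearly all actives have a fitted effect of over 70% in size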
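Activity followed as NADH fluorescence increase (ex 360, em 450 nm) every 30 seconds for 4 min, using final 90 uM beta-hydroxybutyryl CoA and 1 mM NAD+. Recombinant His-tagged enzyme, 20 nM, pH 9.0 Tris buffer, 15 min compound preincubation.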
Bst PK mod: alters activity of Bacillus stearothermophilus pyruvate kinase; AID 361; Potency, µM; actives 1.2% (n = 51,000); purified pyruvate kinase, luminescence ATP production; ribose 5-phosphate activator present at AC10; in the data active = potency below about 11 µM; inconclusive = mostly about 12 µM to 25 µM;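 the screen sought inhibitors and activators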;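 also: potency is read from the fitted curve at half-maximal effect; scaled between full activation by ribose 5 phosphate and full inhibition by luteolin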
HADH2 inh: blocks human hydroxyacyl-CoA dehydrogenase type II. actives 3.4% (n = 73,000). recombinant HADH2, NADH fluorescence, beta-hydroxybutyryl-CoA. Q99714. Potency, µM (top dose mostly 57.1 µM), without a hit: at the highest dose activity change, negative = inhibition, most hits filed as inhibitors; also: potency is read from the fitted curve at half-maximal effect; % is scaled to controls: 0 for no effect and ±100 for the full control effect; nearly all actives have a fitted effect of over 60% in size
Target sequence (Q99714 whole entry, looked up, one chain of several): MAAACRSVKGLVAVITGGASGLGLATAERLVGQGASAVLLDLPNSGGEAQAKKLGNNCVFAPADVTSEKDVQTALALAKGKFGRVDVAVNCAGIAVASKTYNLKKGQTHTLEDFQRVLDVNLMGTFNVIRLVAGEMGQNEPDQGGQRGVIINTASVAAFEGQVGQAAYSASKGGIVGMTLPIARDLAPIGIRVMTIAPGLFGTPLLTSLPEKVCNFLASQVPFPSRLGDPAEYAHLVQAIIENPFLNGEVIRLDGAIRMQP
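Activity measured as NADH fluorescence gain (360/450 nm), taken as the change between first and last reads of a 4-min kinetic run. Conditions: pH 9.0 Tris buffer, 20 nM E. coli-expressed His-tagged enzyme, 1 mM NAD+, 90 uM beta-hydroxybutyryl-CoA; 15-min compound preincubation.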
A350 autofl: A350 region autofluorescence | Compound autofluorescence, 340/450 nm, Alexa 350 dye-equivalents; active compounds read high | max dye-equivalent concentration, M | actives 11% (n = 59,000) | AID 590; in the data active = max dye-equivalent concentration above about 10 nM; inconclusive = mostly about 1.1 nM to 9.6 nM
An asterisk follows results filed as active. Rows were chosen to be rich in hits. Some 13% of all compounds tested hit in one or more screens of this group. Unless noted, calls follow the shape of the dose curve; as a rule, active = well fitted curve in the direction sought with a large enough effect; inconclusive = small, poorly fitted or top-dose-only effect, or another doubt; inactive = no such curve, though single readings can be large; an effect the other way counts as inactive or inconclusive.

`COC(=O)c1ccccc1N` gave AID923 -1%, HSD17B inh 32µM* and HADH2 inh -20%.
For C=CCOC(=O)c1ccccc1N the results were AID923 5%, HSD17B inh 32µM* and HADH2 inh 40µM*.
For CC(C)[C@H](CO)Nc1nc(Nc2cccc(Cl)c2)c2ncn(C(C)C)c2n1 the results were AID923 -1%, 4MU fluor inactive, HSD17B inh 32µM*, HADH2 inh -1% and A350 autofl inactive.
Screening CCCOC(=O)c1ccccc1C(=O)OCCC returned AID923 2%, HSD17B inh -5% and HADH2 inh 6%.
`Fc1ccccc1N1CCN(Cc2ccc3c(c2)OCO3)CC1` gave AID923 0%, HSD17B inh -5% and HADH2 inh 5µM*.
Screening Cn1c(O)c(C=NCc2ccco2)c(=O)n(C)c1=O returned AID923 5%, HSD17B inh -1% and HADH2 inh -12%.
For CCN1C[C@@]2(COC)[C@H](O)C[C@H](OC)[C@@]34[C@@H]5C[C@@]6(O)[C@H](OC(=O)c7ccccc7)[C@H]5[C@@](OC(C)=O)([C@H]([C@@H](OC)[C@H]23)[C@H]14)[C@H](O)[C@@H]6OC the results were 4MU fluor inactive, HADH2 inh 0% and A350 autofl inactive.
`CCn1cnc2c(Nc3cccc(Cl)c3)nc(N[C@@H]3CCCC[C@H]3N)nc21` gave AID923 2%, 4MU fluor inactive, HSD17B inh -7%, HADH2 inh 6% and A350 autofl inactive.
CC(CCC(=O)O)C1CCC2C3CC[C@@H]4CCCC[C@@]4(C)C3CC[C@@]12C (stereo not given in full) was read as AID923 0% and HSD17B inh inconclusive.
`c1ccc(N2CC3(CCNCC3)C2)cc1` gave AID923 0%, 4MU fluor inactive, HSD17B inh 6%, HADH2 inh -6% and A350 autofl inactive.
`COC(=O)[C@H](N)CCCN=C(N)N[N+](=O)[O-]` gave AID923 0%, 4MU fluor inactive, HSD17B inh 6%, HADH2 inh 12% and A350 autofl inactive.
For Nc1ccccc1C(=O)OCCOc1ccccc1 the results were AID923 -1%, 4MU fluor 5.7e-08M*, HSD17B inh 32µM*, Bst PK mod inconclusive, HADH2 inh 2% and A350 autofl 6.6e-08M*.
For COC(=O)[C@@H]1C[C@@H]1[C@@H](NP(=O)(c1ccccc1)c1ccccc1)c1ccccc1 the results were HADH2 inh 12%.
For Cc1ccc(C)c(NC(=O)CSc2nnc([C@@H](N)Cc3c[nH]c4ccccc34)o2)c1 the results were AID923 3%, 4MU fluor 1.9e-08M*, HSD17B inh -28%, Bst PK mod >57, HADH2 inh 5% and A350 autofl inconclusive.
`Cc1cccn2c(=O)c(C=Nc3ccccc3)c(NCc3ccco3)nc12` gave AID923 2%, 4MU fluor 3e-08M*, HSD17B inh inconclusive, Bst PK mod >57, HADH2 inh -5% and A350 autofl 3e-08M*.
Screening Cc1cccc(N2CCc3c2nc2ccccc2c3N)c1 returned AID923 0%, 4MU fluor 3.1e-07M*, HSD17B inh 32µM*, HADH2 inh 105% and A350 autofl 3e-07M*.
Cc1cc(C)cc(OP(=O)(Oc2cc(C)cc(C)c2)Oc2cc(C)cc(C)c2)c1 was read as AID923 4%, HSD17B inh -9% and HADH2 inh -12%.
Screening OC[C@H]1CCCN2CCCC[C@@H]12 returned 4MU fluor inactive, HADH2 inh -4% and A350 autofl inactive.
`N=C(N)c1c(O)n(C2CCCCC2)c(=O)n(C2CCCCC2)c1=O` gave AID923 1%, 4MU fluor 1.1e-08M*, HSD17B inh -2%, Bst PK mod >57, HADH2 inh -10% and A350 autofl 1.3e-08M*.
`O=C1C(Cl)=C(Cl)C(=O)C(Cl)=C1Cl` gave AID923 2%, HSD17B inh 1.3µM* and HADH2 inh 0.13µM*.
c1ccc(N2CC3(CCNCC3)C2)nc1 was read as AID923 -1%, 4MU fluor inactive, HSD17B inh 32µM*, HADH2 inh 5% and A350 autofl inactive.
For CC(C)Sc1nnc([C@@H](N)Cc2c[nH]c3ccccc23)o1 the results were AID923 -1%, 4MU fluor inactive, HSD17B inh -2%, Bst PK mod >57, HADH2 inh 18% and A350 autofl inactive.
`Nc1ccccc1C(=O)O` gave AID923 1%, HSD17B inh 32µM* and HADH2 inh 40µM*.
